# Compound activity from PubChem.
# Compounds with a hit are over-represented: about 3.9% of the library has one in this group of screens.
# N-glyco inh – blocks N-linked glycosylation in D54 reporter cells | D54 ERlucT glycosylation luciferase reporter, 24 h; percent of 100 nM tunicamycin response | reporter increase, % at 12.5 µM | 360,000 compounds, 0.23% hits | AID 588692;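 active means mean luciferase reporter signal, scaled so untreated is 0 and the glycosylation-blocking control 100, at or above a set limit in every replicate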;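 further: luciferase carries N-glycosylation sites so blocking glycosylation raises the light; 0% = median of neutral control wells and 100% = median of 100 nM tunicamycin wells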
# Mot1-301 SUMO – blocks SUMOylation pathway, rescuing yeast Mot1-301 growth. growth rescue, % at 18.8 µM. S. cerevisiae Mot1-301 growth rescue, ATP luminescence, 38.5C; percent above DMSO median, 100 means doubled. 320,000 compounds, 1% hits;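 active means every valid replicate shows activation above 250% relative to neutral control wells; inactive means the rest, any valid replicate at or below 250%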;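 further: OY570 slx delta 5 strain wells were the positive control but not used for scaling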
# CASP6 VEID inh – inhibitors of human caspase-6 | P55212 | purified caspase-6, Z-VEID-R110 cleavage fluorescence | inhibition, % at 12.5 µM | 350,000 compounds, 0.53% hits;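 active means mean inhibition across replicates at least about 35%, with every replicate also reaching that limit, limit read from the data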;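 further: 0% = median of neutral control wells and 100% = no fluorescence left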
# Target sequence (P55212 24-179 limits assumed): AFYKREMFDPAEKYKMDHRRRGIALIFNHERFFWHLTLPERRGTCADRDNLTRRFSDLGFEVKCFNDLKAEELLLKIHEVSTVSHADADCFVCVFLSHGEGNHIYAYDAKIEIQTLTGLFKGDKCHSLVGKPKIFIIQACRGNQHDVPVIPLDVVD
# Target sequence (P55212 194-293 limits assumed): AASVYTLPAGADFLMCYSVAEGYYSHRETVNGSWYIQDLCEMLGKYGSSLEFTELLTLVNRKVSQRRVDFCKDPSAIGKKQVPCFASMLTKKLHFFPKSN
# ALR H2O2 inh – human ALR oxidase inhibition via reduced H2O2; P55789; purified ALR, DTT oxidation, H2O2 HRP-luminol luminescence; inhibition, % (no concentration beside the values); 290,000 compounds, 3.8% hits;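 active means mean replicate inhibition above about 79%, with every replicate also reaching it, limit read from the data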
# Target sequence (P55789 whole entry, looked up): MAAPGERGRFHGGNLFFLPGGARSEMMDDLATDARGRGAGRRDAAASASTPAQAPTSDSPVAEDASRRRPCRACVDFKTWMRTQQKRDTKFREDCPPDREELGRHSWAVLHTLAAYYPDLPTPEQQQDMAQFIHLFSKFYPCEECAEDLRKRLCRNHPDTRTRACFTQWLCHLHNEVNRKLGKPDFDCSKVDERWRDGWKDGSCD
# CDK5 p35 inh – blocks human CDK5/p35 kinase activity; Q00535+Q15078; Recombinant CDK5/p35, ADP-Glo luminescence, 60 min; inhibition, % at 10 µM; 330,000 compounds, 0.01% hits; AID 488839;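 active means highest replicate inhibition of at least 50% and at least 75% of replicates reaching 50%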;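 further: plate controls were DMSO neutral control for no effect and GW8510 at 10 µM for full effect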
# NSD2 HMT inh – blocks human histone methyltransferase NSD2; 310,000 compounds, 0.54% hits; NSD2 peptide methylation, AlphaScreen, 120 min; O96028; inhibition, % at 12.5 µM; AID 743445; in the data active means inhibition above about 50%
# * marks the source's active call; other numbers are inactive results; ? = inconclusive; nt = no result given.
SMILES,N-glyco inh,Mot1-301 SUMO,CASP6 VEID inh,ALR H2O2 inh,CDK5 p35 inh,NSD2 HMT inh
OC1CCCN(Cc2ccccc2)C1 (centres undefined),0,-15,0,-2,5,0
COc1cc(C2C(C#N)=C(C)NC3=C2C(=O)CC(C)(C)C3)cc(OC)c1O (centres undefined),-1,348*,34,6,-2,3
Cc1cc(=O)[nH]c(SCc2cccc3cccnc23)n1,1,-17,5,nt,0,-3
C[C@H](CO)N1C[C@H](C)[C@@H](CN(C)CC2CCCCC2)Oc2ccc(NC(=O)Nc3ccccc3)cc2C1=O,nt,nt,2,nt,nt,nt
O=C(NC(=S)NNC(=O)c1cccs1)c1ccccc1,3,-4,-4,99*,1,0
CN(C)C(CNC(=O)CSc1nc2sc3c(c2c(=O)n1C)CCCC3)c1ccccc1 (centres undefined),33*,0,1,-5,0,0
Cc1ccc(O)c(C2=NNC(c3ccc(Cl)cc3)C2)c1 (centres undefined),-6,26,0,0,1,-4
CCN(CC)c1ccc(NC(=O)c2c(C)noc2C)cc1,nt,257,1,98*,-2,2
COc1ccc(C[C@H]2CCn3cc(nn3)COC[C@H](C(C)C)NC2=O)cc1,nt,nt,6,nt,nt,nt
CO[C@@H]1CN(C)C(=O)c2cc(NC(=O)c3cnccn3)ccc2OC[C@H](C)N(CCc2ccccc2)C[C@H]1C,nt,nt,-2,nt,nt,nt
C=CCn1c(CSc2nnc(-c3ccccc3)n2C)n[nH]c1=S,4,-5,-4,83*,0,0
Nc1cc(=O)[nH]c(SCc2cccc3ccccc23)n1,3,-2,1,99*,-1,8
CCCNC(=O)C[C@H]1CC[C@H]2[C@@H](COC[C@H](O)CN2CC2CCCCC2)O1,nt,nt,1,nt,nt,nt
C[C@H](CO)N1C[C@H](C)[C@@H](CN(C)S(=O)(=O)c2ccc(C#N)cc2)OCc2ccccc2-c2c(n(C)c3ccccc23)C1=O,nt,nt,-1,nt,nt,nt
CCOc1ccc(C(=O)NCCc2ccccc2)cc1,-18,-18,-5,nt,0,-1
COc1ccc(C(=O)NCCN(C)C)c2nc3ccccc3cc12,54*,nt,-24,nt,2,6
COc1ccc(NC(=O)CC2C(=O)N(c3ccc(Cl)cc3)C(=S)N2CCc2ccccn2)cc1 (centres undefined),2,307,3,98*,-1,-2
COc1ccc(C(=O)NC(=C(Cl)Cl)S(=O)(=O)c2ccc(C)cc2)cc1,27*,9,20,1,-1,0
COc1cc(/C=C2/C(=O)N(c3ccc(C(=O)O)cc3)N=C2C)cc(OC)c1O,1,-8,10,93*,6,7
O=C(CSc1nc2ccccc2s1)N1CCN(C(=O)c2ccco2)CC1,-3,5,nt,99*,0,2
N=C1C(c2nc(-c3ccc(Cl)cc3)cs2)=C(O)CN1CCCN1CCOCC1,2,-9,nt,98*,1,-1
C[C@H](CO)N1C[C@H](C)[C@H](CN(C)C(=O)Nc2ccccc2)Oc2ccc(NC(=O)C3CCCCC3)cc2C1=O,nt,nt,2,nt,nt,nt
Cc1ccc(-c2c[nH]c(=S)n2-c2ccccc2F)cc1,-1,nt,0,98*,3,12
Cn1nc(-c2ccc(Cl)cc2)c2cc(C(=O)NC3CC3)sc21,24,-12,0,84*,-5,nt
COCC#Cc1cnc2c(c1)C(=O)N([C@H](C)CO)C[C@@H](C)[C@@H](CN(C)C(=O)CN1CCOCC1)O2,nt,nt,0,nt,nt,nt
SMILES,N-glyco inh,Mot1-301 SUMO,CASP6 VEID inh,ALR H2O2 inh,CDK5 p35 inh,NSD2 HMT inh
Cc1[nH]c2ccccc2c1SCc1ccccc1,-1,46,0,99*,-2,nt
O=c1[nH][nH]c(-c2ccccc2O)c1C(C[N+](=O)[O-])c1ccc(Cl)cc1Cl (centres undefined),0,269*,2,nt,1,0
COc1cc2cc(/C=C/C(=O)c3ccco3)c(Cl)nc2cc1OC,49*,-11,nt,nt,0,25
CO[C@H]1CN(C)C(=O)c2cc(C#N)ccc2OCC[C@@H]2CC[C@H](OC)[C@@H](CN(C)C(=O)[C@H]1C)O2,nt,nt,4,nt,nt,nt
Cn1c(=O)c2[nH]c(Nc3ccccc3)nc2n(C)c1=O,-3,199,nt,89*,1,-2
O=C(C[C@@H]1CC[C@@H]2[C@H](COC[C@H](O)CN2C(=O)Nc2ccc(Cl)c(Cl)c2)O1)NC1CCC1,nt,nt,0,nt,nt,nt
Cc1nc(Sc2nnnn2C)c2c3c(sc2n1)CCC3,-1,-6,nt,94*,0,2
Clc1ccc(CSc2nc3ccncc3[nH]2)cc1,-11,-21,-2,90*,0,nt
O=C(NCCO)C(=O)Nc1cc2c3c(c1)CC(=O)N3CCC2,1,-17,4,nt,0,6
Oc1ccccc1N1CCN(c2ncccn2)CC1,0,15,-1,99*,0,1
CC(C)c1ccc(NS(=O)(=O)c2cccc3cccnc23)cc1,-6,-15,-4,3,1,-4
Fc1ccc2[nH]c3c(Cl)ncnc3c2c1,2,-4,-1,95*,1,0
CCC(=O)N(C)C[C@H]1Oc2ncc(C#Cc3ccccc3)cc2C(=O)N([C@@H](C)CO)C[C@H]1C,nt,nt,4,nt,nt,nt
CCCn1c(Nc2nc3ccccc3n2C)nc2ccccc21,?,5,nt,34,-1,nt
c1ccc2[nH]c3cc4ncnc4cc3nc2c1,26*,12,69*,-32,-1,19
O=C(/C=C/c1ccco1)NCC(=O)N/N=C/c1ccc(Cl)cc1,0,8,2,39,1,4
CCS(=O)(=O)N[C@@H]1C=C[C@H](CC(=O)NCc2ccc(Cl)cc2)O[C@H]1CO,nt,nt,1,nt,nt,nt
CC(=O)Nc1ccc(NC(=O)COC(=O)CCCc2c[nH]c3ccccc23)cc1,0,9,1,94*,-1,-3
Fc1ccc2cnc(-c3ccsc3)cc2c1,nt,nt,-1,nt,nt,nt
CCCN(C)C[C@H]1Oc2cc(C#Cc3ccccn3)ccc2S(=O)(=O)N([C@H](C)CO)C[C@H]1C,nt,nt,-11,nt,nt,nt
Cc1ccc(NC(=O)C(c2ccccc2)N2CCN(CC(=O)NC3CC3)CC2)cc1Cl (centres undefined),0,-12,0,nt,0,-1
COc1ccccc1CNC(=O)C[C@@H]1C[C@H]2c3cc(NC(=O)C4CCOCC4)ccc3O[C@H]2[C@@H](CO)O1,nt,nt,-6,nt,nt,nt
CCOc1cc2[nH]c(=S)n(CCCN3CCOCC3)c(=O)c2cc1OCC,1,-25,nt,50,0,-1
Cc1onc(-c2ccccc2Cl)c1C(=O)NC(=S)Nc1ccccc1C(N)=O,1,7,nt,95*,-2,-2
